Measured values as given in PubChem BioAssay (EPA / NIEHS).
Activity calls are given as the source filed them. The calls were made as follows: active = hit-call score of the fitted dose curve at least 0.9, where 1 is the maximum; inactive = score below 0.9.

Legend:
[1] = ATG_CRE_CIS: Attagene CIS-FACTORIAL HepG2 Assay for human cAMP Responsive Element (CRE) binding protein 3 (AID 2282926); conditions: HepG2 CRE cis-reporter, Attagene multiplexed mRNA; actives raise or lower the signal
Procedure, shortened: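 Transfected HepG2 were treated for 24 hours, then RNA was extracted and reporter cDNA amplified with sequence-specific primers. Labelled fragments were separated by capillary electrophoresis, and the CRE signal was fitted bidirectionally with DMSO as baseline.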

[2] = biological target: CCAAT/enhancer-binding protein beta (Homo sapiens) (UniProt P17676); assay: ATG_C_EBP_CIS: Attagene CIS-FACTORIAL HepG2 Assay for human CCAAT/Enhancer Binding Protein (C/EBP) beta (AID 2282927); conditions: HepG2 Attagene cis-factorial transcription factor reporter; actives raise or lower the signal
Procedure, shortened: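 Transiently transfected HepG2 (MRTU library, endogenous TF-driven promoters); 24 h dosing; total RNA → oligo(dT) RT → PCR → 6-FAM primer extension → HpaI digest → CE; fit bidirectionally vs DMSO.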

[3] = ATG_CMV_CIS: Attagene CIS-FACTORIAL HepG2 Assay for human CMV (Internal Marker) (AID 2282928); conditions: HepG2 CMV promoter reporter, transcription factor profiling; actives raise or lower the signal;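 also: endpoint acts as a background internal control marker rather than a target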
Procedure, shortened: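 CMV internal-marker background readout in transiently transfected HepG2 cells bearing cis-regulated reporter units. Reporter mRNA is measured 24 h after dosing by RT-PCR and capillary electrophoresis, with bidirectional fitting against DMSO.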

[4] = ATG_DR4_LXR_CIS: Attagene CIS-FACTORIAL HepG2 Assay for human Liver X Receptor (LXR), DR4 submotif (AID 2282929); conditions: HepG2 Attagene DR4 cis-reporter, mRNA transcription; actives raise or lower the signal
Procedure, shortened: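 HepG2 cells transiently transfected with cis-promoter-driven multiplexed reporter units (DR4 element) were dosed for 24 h. Reporter mRNA was quantified by RT-PCR, fluorescent primer extension, HpaI digestion and capillary electrophoresis; bidirectional fitting versus DMSO baseline.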

[5] = biological target: Aryl hydrocarbon receptor (Homo sapiens) (UniProt P35869); assay: ATG_Ahr_CIS: Attagene CIS-FACTORIAL HepG2 Assay for human Aryl Hydrocarbon Receptor (Ahr) (AID 2282930); conditions: HepG2 AhR cis-factorial reporter transcription; actives raise or lower the signal
Procedure, shortened: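 Read-out: reporter mRNA quantified by RT-PCR with fluorescent primer extension and capillary electrophoresis. Human HepG2 liver cells carried transfected cis-promoter reporter units and were exposed to chemical for 24 h; gain or loss fitted relative to DMSO.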

[6] = ATG_AP_1_CIS: Attagene CIS-FACTORIAL HepG2 Assay for human Activator Protein 1 (AP-1) (AID 2282931); conditions: HepG2 Attagene cis-factorial AP-1 reporter mRNA; actives raise or lower the signal
Procedure, shortened: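 HepG2 cells transiently transfected with cis-element-driven multiplex reporter units; 24 h compound exposure. Reporter mRNA quantified by RT-PCR, FAM-labelled fragments resolved by capillary electrophoresis; bidirectional fit versus DMSO baseline.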

[7] = ATG_AP_2_CIS: Attagene CIS-FACTORIAL HepG2 Assay for human Activator Protein 2 (AP-2) (AID 2282932); conditions: HepG2 AP-2 cis-reporter, Attagene transcription factor profiling; actives raise or lower the signal
Procedure, shortened: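 Multiplexed mRNA reporter assay in HepG2: cis-regulated units report endogenous factor activity after 24 h treatment. Fluorescence from capillary electrophoresis of RT-PCR products gives the signal, with DMSO as baseline.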

[8] = ATG_BRE_CIS: Attagene CIS-FACTORIAL HepG2 Assay for human Bone Morphogenetic Protein (BMP) Response Element (BRE) (AID 2282933); conditions: HepG2 BMP response element reporter, Attagene transcription factor profiling; actives raise or lower the signal
Procedure, shortened: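 Endogenous transcription factor activity at a BMP response element was monitored in transfected HepG2 cells 24 h after dosing. Fluorescent RT-PCR products were resolved by capillary electrophoresis, and activity was fitted in both directions versus DMSO.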

[9] = biological target: Retinoic acid receptor alpha (Homo sapiens) (UniProt P10276); assay: ATG_DR5_RAR_CIS: Attagene CIS-FACTORIAL HepG2 Assay for human Retinoic Acid Receptor Alpha (RARE), DR5 submotif (AID 2282934); conditions: HepG2 Attagene cis-factorial RARE DR5 reporter, mRNA; actives raise or lower the signal;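 as to AC50: reporter responds to endogenous RAR alpha beta and gamma in HepG2 not RARA alone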
Procedure, shortened: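 Read-out: DR5-driven reporter transcript measured by RT-PCR, 6-FAM primer extension, HpaI digest and capillary electrophoresis. Human HepG2 liver cells carry transiently transfected cis-element reporter constructs; dosing lasts 24 h. Gain or loss of signal fitted against DMSO baseline.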

[10] = biological target: Transcription factor E2F1 (Homo sapiens) (UniProt Q01094); assay: ATG_E2F_CIS: Attagene CIS-FACTORIAL HepG2 Assay for human E2F Transcription Factor 1 (AID 2282935); conditions: HepG2 Attagene cis-reporter, E2F reporter RNA transcripts; actives raise or lower the signal
Procedure, shortened: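 Measures reporter transcript levels via RT-PCR with capillary electrophoresis detection in HepG2 cells harboring cis-regulated reporter units; 24 h post-dose; bidirectional curve fitting with DMSO as baseline.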

[11] = ATG_E_Box_CIS: Attagene CIS-FACTORIAL HepG2 Assay for human Enhancer Box (E-box) (AID 2282936); conditions: HepG2 E-box cis-reporter transcription, actives raise or lower the signal
Procedure, shortened: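 First, HepG2 cells receive multiple cis-regulated reporter constructs by transient transfection. Next, chemicals are applied for 24 h. Finally, reporter mRNA is quantified via RT-PCR and capillary electrophoresis, with DMSO as baseline.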

[12] = ATG_M_61_CIS: Attagene CIS-FACTORIAL HepG2 Assay for M61 Transcription Factor (Internal Marker) (AID 2282937); conditions: HepG2 Attagene CIS-FACTORIAL M61 internal marker reporter; actives raise or lower the signal
Procedure, shortened: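 HepG2 cells transiently transfected with cis-element-driven multiple reporter transcription units, dosed for 24 h. Reporter mRNA measured by RT-PCR, 6-FAM primer-extension labelling, HpaI digestion and capillary electrophoresis; bidirectional fit versus DMSO baseline.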

[13] = ATG_EGR_CIS: Attagene CIS-FACTORIAL HepG2 Assay for human Early Growth Response 1 (EGR1) (AID 2282938); conditions: HepG2 Attagene CIS-FACTORIAL EGR reporter mRNA; actives raise or lower the signal
Procedure, shortened: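 HepG2 cells transiently transfected with cis-promoter-driven multiplexed reporter transcription units; reporter mRNA measured 24 h after compound dosing by RT-PCR, 6-FAM primer extension, HpaI digestion and capillary electrophoresis. Bidirectional fit versus DMSO baseline.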

[14] = ATG_M_19_CIS: Attagene CIS-FACTORIAL HepG2 Assay for M19 Transcription Factor (Internal Marker) (AID 2282939); conditions: HepG2 Attagene CIS-FACTORIAL M19 internal marker reporter; actives raise or lower the signal
Procedure, shortened: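 Background-control endpoint from a multiplexed HepG2 reporter panel. Cells carrying cis-regulated reporter constructs are treated 24 h, then reporter transcripts are amplified, fluorescently labelled and sized by capillary electrophoresis. DMSO defines baseline.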

[15] = biological target: Hepatocyte nuclear factor 3-beta (Homo sapiens) (UniProt Q9Y261); assay: ATG_FoxA2_CIS: Attagene CIS-FACTORIAL HepG2 Assay for human Forkhead box A2 (FOXA2) (AID 2282942); conditions: HepG2 cis-reporter transcription factor activity, 24 h; actives raise or lower the signal
Procedure, shortened: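 HepG2 cells transiently transfected with multiple cis-regulated reporter transcription units, dosed for 24 h. Reporter mRNA measured by RT-PCR, 6-FAM labelling, HpaI digestion and capillary electrophoresis; bidirectional fitting against DMSO baseline.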

[16] = ATG_FoxO_CIS: Attagene CIS-FACTORIAL HepG2 Assay for human Forkhead box O (FoxO) (AID 2282943); conditions: HepG2 Attagene cis-reporter, FoxO element, mRNA; actives raise or lower the signal
Procedure, shortened: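 Read-out: fluorescence of 6-FAM-labelled reporter cDNA fragments resolved by capillary electrophoresis. Transiently transfected HepG2 cells were dosed for 24 h; activity fitted in both directions relative to DMSO controls.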

[17] = ATG_GATA_CIS: Attagene CIS-FACTORIAL HepG2 Assay for human GATA Binding Protein (AID 2282944); conditions: HepG2 GATA cis-element reporter, Attagene multiplex mRNA; actives raise or lower the signal
Procedure, shortened: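 Endogenous transcription factor activity was captured through cis-promoter-driven reporters in transfected HepG2 cells. After 24 h exposure, reporter transcripts were quantified by RT-PCR with fluorescent capillary electrophoresis, and responses fitted both directions against DMSO.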

[18] = ATG_GLI_CIS: Attagene CIS-FACTORIAL HepG2 Assay for human Zinc Finger Protein GLI1 (AID 2282945); conditions: HepG2, Attagene cis-factorial reporter mRNA, GLI element; actives raise or lower the signal
Procedure, shortened: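 Transiently transfected HepG2 cells report endogenous transcription factor activity via cis-element-driven reporter units. After 24 h compound exposure, reporter mRNA was measured by RT-PCR with capillary electrophoresis; bidirectional fitting against DMSO baseline.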

[19] = ATG_ERE_CIS: Attagene CIS-FACTORIAL HepG2 Assay for Estrogen Response Element (ERE) (AID 2282940); conditions: HepG2 ERE cis-reporter, Attagene RNA transcript; actives raise or lower the signal
Procedure, shortened: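 Cells used were human hepatoma HepG2, transfected with multiple reporter transcription units under cis-regulatory promoters. Reporter mRNA, read 24 h post-dosing via fluorescent RT-PCR products on capillary electrophoresis, was fitted bidirectionally relative to DMSO.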

[20] = ATG_Ets_CIS: Attagene CIS-FACTORIAL HepG2 Assay for human Erythroblast Transformation Specific (ETS) (AID 2282941); conditions: HepG2 ETS cis-reporter transcription, actives raise or lower the signal
Procedure, shortened: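 HepG2 cells transfected with multiple cis-regulated reporter units measuring endogenous ETS-driven transcription, 24 h after dosing. Reporter mRNA quantified by RT-PCR with capillary electrophoresis; bidirectional fit relative to DMSO.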

Measured: AC50

Sequence of CCAAT/enhancer-binding protein beta (Homo sapiens) (P17676 whole entry, looked up): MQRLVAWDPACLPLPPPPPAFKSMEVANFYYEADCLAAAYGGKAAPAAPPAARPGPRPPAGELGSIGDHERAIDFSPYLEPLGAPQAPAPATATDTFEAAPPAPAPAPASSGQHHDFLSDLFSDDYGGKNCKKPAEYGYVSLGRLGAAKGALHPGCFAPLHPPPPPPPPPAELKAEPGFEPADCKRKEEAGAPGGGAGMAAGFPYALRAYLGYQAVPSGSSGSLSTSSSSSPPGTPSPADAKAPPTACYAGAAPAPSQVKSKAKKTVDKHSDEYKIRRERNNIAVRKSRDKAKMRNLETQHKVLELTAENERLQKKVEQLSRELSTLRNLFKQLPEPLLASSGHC
Sequence of Retinoic acid receptor alpha (Homo sapiens) (P10276 whole entry, looked up): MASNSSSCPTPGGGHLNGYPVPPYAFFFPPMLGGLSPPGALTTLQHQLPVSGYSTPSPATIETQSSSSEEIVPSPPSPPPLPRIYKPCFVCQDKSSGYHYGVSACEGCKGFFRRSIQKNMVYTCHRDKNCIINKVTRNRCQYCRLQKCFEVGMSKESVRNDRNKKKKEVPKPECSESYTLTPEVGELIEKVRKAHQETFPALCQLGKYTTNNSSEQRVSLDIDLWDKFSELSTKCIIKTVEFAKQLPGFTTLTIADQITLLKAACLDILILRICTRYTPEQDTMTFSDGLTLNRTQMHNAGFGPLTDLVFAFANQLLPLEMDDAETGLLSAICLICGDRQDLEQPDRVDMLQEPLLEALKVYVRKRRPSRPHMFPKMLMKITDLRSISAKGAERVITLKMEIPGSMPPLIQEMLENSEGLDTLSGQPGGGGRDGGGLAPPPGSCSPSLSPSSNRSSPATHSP
Sequence of Hepatocyte nuclear factor 3-beta (Homo sapiens) (Q9Y261 whole entry, looked up): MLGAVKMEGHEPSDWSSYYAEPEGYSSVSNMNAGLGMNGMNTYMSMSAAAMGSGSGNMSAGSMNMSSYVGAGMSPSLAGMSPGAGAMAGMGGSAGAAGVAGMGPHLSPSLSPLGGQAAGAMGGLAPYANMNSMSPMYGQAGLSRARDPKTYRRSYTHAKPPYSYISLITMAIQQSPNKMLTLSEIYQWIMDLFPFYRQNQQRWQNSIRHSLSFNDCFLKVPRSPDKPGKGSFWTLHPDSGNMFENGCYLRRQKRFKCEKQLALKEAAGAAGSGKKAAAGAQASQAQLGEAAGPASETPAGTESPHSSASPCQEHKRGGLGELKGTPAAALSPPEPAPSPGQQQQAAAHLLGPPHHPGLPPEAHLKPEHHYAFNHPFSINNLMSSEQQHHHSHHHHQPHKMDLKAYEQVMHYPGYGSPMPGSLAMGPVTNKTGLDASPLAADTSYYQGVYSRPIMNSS
Sequence of Transcription factor E2F1 (Homo sapiens) (Q01094 whole entry, looked up): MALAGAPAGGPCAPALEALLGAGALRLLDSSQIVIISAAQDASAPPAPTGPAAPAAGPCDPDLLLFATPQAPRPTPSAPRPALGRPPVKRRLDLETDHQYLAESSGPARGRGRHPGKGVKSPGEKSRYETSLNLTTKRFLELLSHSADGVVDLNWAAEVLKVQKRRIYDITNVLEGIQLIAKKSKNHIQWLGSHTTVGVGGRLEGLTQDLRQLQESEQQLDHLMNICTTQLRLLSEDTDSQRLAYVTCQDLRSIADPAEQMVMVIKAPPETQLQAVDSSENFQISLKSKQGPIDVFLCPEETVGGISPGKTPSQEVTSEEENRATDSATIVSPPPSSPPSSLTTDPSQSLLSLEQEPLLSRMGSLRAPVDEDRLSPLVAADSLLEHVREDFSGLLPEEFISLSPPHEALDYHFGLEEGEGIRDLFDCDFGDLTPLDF
Sequence of Aryl hydrocarbon receptor (Homo sapiens) (P35869 whole entry, looked up): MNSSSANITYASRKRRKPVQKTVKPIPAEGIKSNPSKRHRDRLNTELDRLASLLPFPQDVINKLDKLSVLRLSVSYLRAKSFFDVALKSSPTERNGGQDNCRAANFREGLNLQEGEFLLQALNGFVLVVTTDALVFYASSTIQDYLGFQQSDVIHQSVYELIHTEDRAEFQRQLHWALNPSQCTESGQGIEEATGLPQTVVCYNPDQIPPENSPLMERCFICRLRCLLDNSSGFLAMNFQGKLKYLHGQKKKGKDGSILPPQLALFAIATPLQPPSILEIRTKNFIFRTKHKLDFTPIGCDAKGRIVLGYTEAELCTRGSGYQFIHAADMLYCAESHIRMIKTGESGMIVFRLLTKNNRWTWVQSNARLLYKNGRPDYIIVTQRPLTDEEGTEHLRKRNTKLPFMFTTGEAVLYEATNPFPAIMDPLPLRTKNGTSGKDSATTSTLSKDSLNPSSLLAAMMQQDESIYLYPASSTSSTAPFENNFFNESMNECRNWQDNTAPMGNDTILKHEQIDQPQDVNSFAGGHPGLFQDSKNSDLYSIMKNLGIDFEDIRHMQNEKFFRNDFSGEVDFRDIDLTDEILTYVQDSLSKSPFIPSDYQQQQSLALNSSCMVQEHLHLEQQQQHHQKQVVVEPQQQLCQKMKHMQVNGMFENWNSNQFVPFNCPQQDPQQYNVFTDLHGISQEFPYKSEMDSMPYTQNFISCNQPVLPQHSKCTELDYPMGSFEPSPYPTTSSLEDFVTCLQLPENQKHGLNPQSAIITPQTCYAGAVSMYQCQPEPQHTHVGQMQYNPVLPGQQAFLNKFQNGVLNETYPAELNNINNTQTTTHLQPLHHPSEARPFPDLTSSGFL

CNC[C@H](O)c1cccc(O)c1
not listed: [19] | [20]
inactive: all other assays above

CC(c1cc2ccccc2s1)N(O)C(N)=O (configuration not stated)
active: [5] 38.2 µM
not listed: [9]
inactive: all other assays above

O=C1CCc2ccccc2O1
not listed: [9]
inactive: all other assays above

CCCCC[Si](OCC)(OCC)OCC
not listed: [11] | [17] | [19] | [20]
inactive: all other assays above

O=C(O)CCCCCCCC(=O)O
not listed: [17] | [19]
inactive: all other assays above

CCCCCCCCCCN
not listed: [16] | [19]
inactive: all other assays above

Cc1ccc(C=O)s1
not listed: [11] | [16] | [17] | [19]
inactive: all other assays above

CCC(=O)OCCC(C)CCC=C(C)C (configuration not stated)
active: [9] 72.4 µM
not listed: [17] | [19]
inactive: all other assays above
